Source: PubChem BioAssay (NCATS)
Records with an inconclusive call do not appear. Active and inactive are the calls of the source. Calls come from the whole dose curve; as a rule, active = well fitted activation curve with a large enough effect in the main read-out, with a control signal flat (not every such curve was filed as active); inconclusive = small, poorly fitted or top-dose-only effect, or effect the other way, or a change in a side signal; inactive = flat fitted curve, though single readings scatter.

Target: 3',5'-cyclic-AMP phosphodiesterase 4B (Homo sapiens) (UniProt Q07343)
Sequence (Q07343 whole entry, looked up): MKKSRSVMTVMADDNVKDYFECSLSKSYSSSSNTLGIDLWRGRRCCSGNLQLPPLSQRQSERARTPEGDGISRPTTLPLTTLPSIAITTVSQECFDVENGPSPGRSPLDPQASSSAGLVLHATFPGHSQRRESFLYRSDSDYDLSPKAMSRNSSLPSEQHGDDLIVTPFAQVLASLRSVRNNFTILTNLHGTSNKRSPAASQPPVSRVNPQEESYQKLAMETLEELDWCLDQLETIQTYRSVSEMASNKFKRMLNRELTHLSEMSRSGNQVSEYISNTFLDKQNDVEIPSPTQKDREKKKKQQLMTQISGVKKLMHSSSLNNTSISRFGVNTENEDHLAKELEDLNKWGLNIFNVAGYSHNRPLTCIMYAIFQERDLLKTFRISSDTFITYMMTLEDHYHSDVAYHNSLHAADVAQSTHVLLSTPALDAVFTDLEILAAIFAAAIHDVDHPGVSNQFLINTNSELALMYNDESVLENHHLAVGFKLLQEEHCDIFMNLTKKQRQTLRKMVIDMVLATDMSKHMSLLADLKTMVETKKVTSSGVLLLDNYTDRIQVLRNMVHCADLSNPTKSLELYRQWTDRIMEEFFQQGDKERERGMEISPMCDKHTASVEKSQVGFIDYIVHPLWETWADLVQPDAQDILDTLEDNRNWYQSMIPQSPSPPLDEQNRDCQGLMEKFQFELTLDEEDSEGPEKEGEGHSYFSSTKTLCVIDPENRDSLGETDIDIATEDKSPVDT
Experiment: qHTS Assay for Inhibitors of PDE-IV (AID 607); note: % of control where 0% means no effect
Conditions: HEK293 ACTOne CNG channel cells, membrane potential fluorescence; series mostly up to 22.9 µM; activation (PDE inhibition): at the top concentration
Description: NIH Chemical Genomics Center [NCGC]
NIH Molecular Libraries Screening Centers Network [MLSCN]
The cyclic nucleotide phosphodiesterases (PDEs) are proteins that catalyze hydrolysis of 3', 5'-cyclic nucleotides, such as cyclic adenosine monophosphate (cAMP) and cyclic guanosine monophosphate (cGMP), to their corresponding 5'-nucleotide monophosphates. These enzymes play an important role in controlling cellular concentrations of cyclic nucleotides and have a central role in a variety of intracellular signaling events. cAMP PDEs are emerging as a promising class of drug targets in asthma and cardiovascular disease therapeutic areas.
There are no commercially available cell-based screening assays for PDE inhibitors: currently biochemical assays are done using pure substrates (cAMP or cGMP) and purified recombinant PDE enzymes. As with other biochemical screens on intracellular targets, false positives and false negatives may result from issues involving cell membrane permeability, cellular metabolism, and the like.
Here we report the development of a cell-based screening assay for cAMP phosphodiesterase (PDE) inhibitors. The assay is based on the BD ACTOne# technology (BD Biosciences) which utilizes a modified cyclic nucleotide-gated channel (CNG) to monitor intracellular cAMP changes in live cells. The CNG channel is localized on the plasma membrane, and opens when the intracellular cAMP level increases, resulting in ion flux and cell membrane depolarization. The influx of cations through the CNG channel can be quantified using membrane potential (MP) dyes. We modified the BD ACTOne technology to allow the detection of PDE inhibitors, and performed an inhibitor screen for PDE-IV, which is expressed endogenously in HEK293 cells. We optimized this assay in homogeneous 1536-well plate assay format for high throughput screening.
NCGC Assay Protocol Summary:
The medium contained 10% FBS (Invitrogen), 2 mM L-glutamine, and 250 ug/ml G418 (Cellgro) and 1 ug/ml puromycin (Clontech). ACTOneTM parental cells (BD Biosciences) were maintained in the same medium without puromycin.
The activity of the CNG channel was measured by BD ACTOneTM membrane potential dye kit (BD Biosciences). Forskolin, a positive control for cAMP activation and RO 20-1724, a PDE inhibitor, were both purchased from Sigma and solublized in DMSO.
Sequence,Parameter,Value,Description
1,Reagent,3 uL,1000 cells/well 1536 TC treated Black plate
3,Compound,0.5 uL,Kalypsys dispense RO 20-1724 100 uM final [A]
4,Reagent,3 uL,BD membrane potential dye
6,Compound,23 nL,Final concentration was 0.7nM to 22.9uM
8,Detector,EX 535 / EM 590 [B],Envision
Footnotes: [A] The stock 2 mM RO 20-1724 PDE inhibitor was made in 10 % DMSO. Parental cell line received 10 uM forskolin + 100 uM RO. [B] Envsion settings: Bottom Excitation 535/20 nm top emission 590/20, gain of 150 and 5 flashes per well.
Keywords: PDE, PDE-IV, cytotoxicity, flourescence, MLSMR, MLSCN, NIH Roadmap, qHTS, NCGC

Compound | activation (PDE inhibition) | outcome
C=C(C)[C@H]1Cc2c(ccc3c2O[C@@H]2COc4cc(OC)c(OC)cc4[C@@H]2C3=O)O1 | 23% (inactive) | –
CCn1cc(C(=O)O)c(=O)c2ccc(C)nc21 | 24.1% (inactive) | –
O=[N+]([O-])c1cc([As](=O)(O)O)ccc1O | 4.46% (inactive) | –
Nc1ccncc1 | – | inactive
NP(N)(=O)NC(=O)c1ccc(F)cc1 | 17% (inactive) | –
Oc1cccc2cccnc12 | 12% (inactive) | –
Cc1cccc(C)c1NC1=NCCCS1 | – | inactive
NCC1(CC(=O)O)CCCCC1 | – | inactive
COC1(CS(=O)c2ccccc2)CCN(CCc2c[nH]c3ccc(F)cc23)CC1 (stereo not given) | 26.5% (inactive) | –
CCN(CC)C(=O)N[C@@H]1C=C2c3cccc4[nH]cc(c34)C[C@@H]2N(C)C1 | – | inactive
Cc1ccc(S(=O)(=O)N[C@@H](CCCCN)C(=O)CCl)cc1 | -1.13% (inactive) | –
COc1ccccc1N1CCNCC1 | -3.68% (inactive) | –
N#CC(C#N)=Cc1ccc(O)c(O)c1 | – | inactive
O=c1[nH]c2ccccc2n1CCCN1CCC(n2c(=O)[nH]c3cc(Cl)ccc32)CC1 | – | inactive
Cc1ncc(CNC(=O)N(CCCl)N=O)c(N)n1 | -11.2% (inactive) | –
O=P1(NCCCl)OCCCN1CCCl (stereo not given) | 3.78% (inactive) | –
O=c1[nH]c2ccccc2n1C1CCN(CCCC(c2ccc(F)cc2)c2ccc(F)cc2)CC1 | – | inactive
CCCN1CCC[C@@H]2Cc3[nH]ncc3C[C@H]21 | – | inactive
c1ccc(C2CC2)c(OCC2=NCCN2)c1 | – | inactive
NN=C(N)N | – | inactive
Fc1ccc(C(OCCN2CCN(CCCc3ccccc3)CC2)c2ccc(F)cc2)cc1 | – | inactive
C#CCN(C)[C@H](C)Cc1ccccc1 | 10.7% (inactive) | –
Clc1cccc(N2CCNCC2)c1 | – | inactive
CCCN1CCC[C@@H]2Cc3nc(N)ncc3C[C@H]21 | 6.55% (inactive) | –
N[C@@H]1C[C@H]1c1ccccc1 | 12.1% (inactive) | –
